Results from PubChem BioAssay AID652256 (National Center for Advancing Translational Sciences (NCATS), 2013).
The other results are listed elsewhere or left out. Activity calls are given as the source filed them.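 The calls were made as follows: active = a half-inhibiting concentration could be measured and was below 100 µM; inactive = the rest.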

System: Thioredoxin reductase 1 (TXNRD1), rat
Test: qHTS Assay for Inhibitors of Mammalian Selenoprotein Thioredoxin Reductase 1 (TrxR1): DTNB Assay
Conditions: purified TrxR1, DTNB reduction, A412
Description: The selenoprotein thioredoxin reductase (TrxR; EC 1.8.1.9) is a FAD containing homodimeric pyridine nucleotide-disulfide oxidoreductase with many cellular roles. Together with NADPH and its prime substrate thioredoxin (Trx), the enzyme forms the core of the Trx system. The mammalian Trx system exerts a wide spectrum of functions including redox regulation, antioxidant defense, regulation of transcription factors as well as support of cell growth and replication. Many of these functions involve the reduction of Trx, which may subsequently reduce a number of different substrates including ribonucleotide reductase, peroxiredoxins or NFkB. Mammalian TrxR itself also has a broad substrate specificity, reducing both protein and non-protein substrates, including low molecular weight compounds such as dehydroascorbate, lipoic acid, ubiquinone, and juglone. In addition, several drugs in clinical use for anticancer treatment are indeed known to target TrxR1. This orthogonal DTNB assay seeks to further characterize cherry picks. NIH Molecular Libraries Probe Production Network [MLPCN] NIH Chemical Genomics Center [NCGC] MLPCN Grant: MH090846 Assay Provider: Elias Arner, Karolinska Institute
15 nM TrxR1 is reduced by 250 microM NADPH in TE buffer [50 mM Tris-HCl (pH 7.5), 2 mM EDTA] in a 96-well microtiter plate. Compounds are then added and incubated for 30 min at 30 degrees C. During compound incubation, NADPH consumption is followed by the decrease in absorbance at 340 nm using a VersaMax microplate reader (Molecular Devices) to determine substrate potential of the compound. DTNB is subsequently added to a final concentration of 2.5 mM, and the formation of TNB- is followed at 412 nm at 30 degrees C to assess inhibitory activity of the compound.

SMILES	Potency
CC1CCN(C(=O)c2ccc(S(=O)(=O)Cc3cc(F)ccc3F)c([N+](=O)[O-])c2)CC1	317 nM (active)
Cc1ccccc1-c1nc(CS(=O)(=O)CC(=O)N2CCc3ccccc3C2)c(C)o1	292 nM (active)
O=C(/C=C/c1ccco1)Nc1cccc(-c2nc3ccccc3[nH]2)c1	10300 nM (active)
